Assay outcomes from PubChem BioAssay.
Most compounds without a hit are left out; they make up all but 4.7% or so of the library.
TRHR PAM: TRH receptor (human) allosteric enhancement. P34981. TRHR cells, fluo-8 calcium fluorescence, EC20 TRH enhancement. enhancement, % at 2 µM. 360,000 tested, 0.66% active. AID 493056; in the data active = enhancement above about 30%
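Enhancer read-out: after compound pinning and an initial kinetic agonist-mode read, an EC20 of TRH (10 nM final) was injected and fluo-8 calcium signal (Ex 480/Em 530) followed at 1 s/cycle for 100 cycles in TRHR-expressing cells.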
D1 agonist: activates the human D1 dopamine receptor | 360,000 tested, 1% active | AID 504660 | activation, % at 2 µM | HEK293 T-REx D1 cells, calcium flux, agonist mode
Target sequence (P21728 whole entry, looked up): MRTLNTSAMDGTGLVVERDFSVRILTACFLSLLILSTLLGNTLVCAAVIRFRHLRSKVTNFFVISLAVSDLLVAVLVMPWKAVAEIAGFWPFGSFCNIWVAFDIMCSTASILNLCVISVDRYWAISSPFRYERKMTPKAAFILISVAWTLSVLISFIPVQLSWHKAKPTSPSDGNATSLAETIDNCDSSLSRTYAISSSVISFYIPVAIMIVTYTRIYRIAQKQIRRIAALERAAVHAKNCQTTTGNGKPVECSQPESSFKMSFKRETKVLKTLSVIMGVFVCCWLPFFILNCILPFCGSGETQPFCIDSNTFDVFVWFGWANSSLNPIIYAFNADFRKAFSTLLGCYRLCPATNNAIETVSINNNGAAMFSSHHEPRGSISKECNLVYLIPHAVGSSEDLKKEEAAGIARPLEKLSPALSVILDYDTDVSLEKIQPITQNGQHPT
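Tetracycline-induced HEK293 TREx D1 cells, force-coupled to calcium signalling, were dye-loaded with a no-wash calcium kit. Compound was pin-added after a 10 s baseline. Fluorescence was read kinetically at 1 cycle/s for 180 s, with calcium rises flagged as agonism.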
D1 antag: antagonists of human D1 dopamine receptor; HEK293 TREx D1 cells, calcium flux, dopamine EC80; hits give low values; activity change, negative = inhibition, % at 10 µM; 360,000 tested, 3.2% active; AID 504652; in the data active = activity change below about -30%
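Antagonism measured as reduced calcium response to an EC80 dopamine addition following 180 s compound pre-read; cells were inducible HEK293 Trex D1 plated overnight at 30 C, read kinetically at 1 cycle/sec.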
TRHR ag: TRH receptor (human) agonism; 360,000 tested, 0.18% active; TRHR cells, calcium flux fluo-8, FDSS agonist mode; activation, % at 2 µM
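TRHR-expressing cells, plated overnight in medium with 10% serum, were loaded with fluo-8 calcium dye at room temperature. After a 10 s baseline, library compound was pin-added and calcium release was recorded kinetically (ex 480/em 530) as agonist response.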
D1 PAM: potentiators of human D1 dopamine receptor; AID 504651; potentiation, % at 10 µM; P21728; 360,000 tested, 0.036% active; HEK293 TREx D1 cells, calcium flux, dopamine EC20 potentiation; in the data active = potentiation above about 30%
Numbers stand for hits; n = inactive; x = not tested or not shown; ! = repeats disagree. Rule as the data show it, unless noted: active = activation above about 30%; inactive = the rest.

SMILES	TRHR PAM	D1 agonist	D1 antag	TRHR ag	D1 PAM
C/C(=N\NC(=O)C(=O)Nc1cccc(C(F)(F)F)c1)c1ccc(Cl)s1	n	n	-39.0	n	n
CCc1ccc(OCC(=O)Nc2cc(-c3nc4cc(C)ccc4o3)ccc2C)cc1	n	n	n	n	n
CCn1c(C)c(C)c2cc(C(=O)NCC(C)c3ccccc3)ccc21 (stereo unspecified)	n	n	n	n	n
Cc1cccc(NC(=O)c2sc3nc4c(c(-c5cccs5)c3c2N)CN(C)CC4)c1	n	n	-40	n	n
CC(=O)N1c2ccccc2C(=O)C1N1CCN(c2cccc(C)c2C)CC1 (stereo unspecified)	n	n	n	n	n
O=C(COc1ccccc1)NC(=S)Nc1ccc2c3c(cccc13)CC2	n	n	n	n	n
COc1cccc(NC(=O)Nc2ccc3snnc3c2)c1	n	37.2	n	n	n
Cc1ccc(NC(=O)CN(C)C(C)C(=O)Nc2ccc(S(=O)(=O)N3CCCC3)cc2)cc1 (stereo unspecified)	n	n	n	n	n
COc1ccc2cc(C(=O)N3CCN(Cc4ccc5c(c4)OCO5)CC3)[nH]c2c1	n	32.7	n	n	n
CCN(CC)c1ccc2c(c1)oc(=O)c1c(Cl)cc(=O)oc12	n	142	-38	75	n
CC(C)(C)OC(=O)NCc1ccc(CNC(=O)c2nc[nH]c2C(=O)NCc2ccccc2)cc1	n	n	-53.4	n	n
Cc1cccc(N/C(=N/S(=O)(=O)c2ccccc2)c2ccccc2)n1	n	n	n	n	n
O=C(Cc1ccccc1)Nc1c(C(=O)N2CCN(c3ccc(F)cc3)CC2)oc2ccccc12	n	n	-43.0	n	n
COc1ccc(NC(=O)/C(Cl)=C(/Cl)S(=O)Cc2ccc(Cl)cc2)cn1 (stereo unspecified)	n	n	-33	n	n
CN(Cc1ccccc1Br)C(=O)CSc1nnnn1C1CC1	n	n	n	n	n
Cc1cc(C)cc(NC(=O)CN(c2cc(C(F)(F)F)ccc2Cl)S(=O)(=O)c2ccccc2)c1	n	n	n	n	n
COc1ccc(C(=O)CCC(=O)N2CCN(c3cccc(Cl)c3)CC2)cc1	n	n	-33	n	n
O=C1Nc2ccccc2N(O)N1c1ccc(S(=O)(=O)Nc2ccccn2)cc1	n	n	-50.1	n	n
CC1CCCCC12NC(=O)N(CC(=O)Nc1cccc(S(=O)(=O)N3CCCCC3)c1)C2=O (stereo unspecified)	n	n	-52.9	n	n
Cc1ccc(-n2ncc3c2CC(C)(C)CC3NC(=O)c2ccccn2)cc1 (stereo unspecified)	n	n	-76	n	n
N/C(=N\S(=O)(=O)c1cc(C(F)(F)F)cc(C(F)(F)F)c1)c1ccncc1	n	n	n	n	n
O=C1NC(=O)/C(=C/c2ccc(OS(=O)(=O)c3ccc(F)cc3F)cc2)N1	n	n	-31	n	n
Cc1cnc(NC(=O)c2c(Cl)cnn2C)s1	n	n	n	n	n
COc1ccc(C(=O)NC(=S)N2CCN(c3ccccc3OC)CC2)cc1	n	n	n	n	x
O=C(COc1ccccc1)NCC1(N2CCCCC2)CCCCC1	n	n	-66	n	n
SMILES	TRHR PAM	D1 agonist	D1 antag	TRHR ag	D1 PAM
COc1ccc(OC)c(Nc2c3ccccc3nc3ccccc23)c1	n	n	-54.2	n	n
Cc1ccc(C(OCC(O)CN2CCCCC2)c2ccccc2)cc1 (stereo unspecified)	n	n	n	n	n
COC(=O)C1Cc2c([nH]c3ccccc23)C2(CCN(Cc3ccccc3)CC2)N1 (stereo unspecified)	n	58	-39	n	n
COc1ccc(NC(=O)Cc2noc3ccc(C)cc23)cc1Cl	n	n	-31	n	n
CC(C)c1ccc(NC(=O)C2=CC=CN3CCS(=O)(=O)N=C23)cc1	n	n	-32	n	n
CCCN1CCc2c(sc(NC(=S)NC(=O)c3ccccc3)c2C#N)C1	n	45	n	n	n
Cc1ccc(NC(=O)CSc2nc(=O)n(CCN3CCOCC3)c3c2CCC3)c(C)c1	n	n	x	n	n
CCN1CCN(C(=O)c2cc(-c3ccco3)nc3ccccc23)CC1	n	n	n	n	x
CCC(CC)NCc1ccc2c(c1)c1ccccc1n2CC	n	60.3	n	n	n
CCS(=O)(=O)c1ncc(Cl)c(C(=O)Nc2ccc(C)cc2)n1	n	n	n	n	n
c1ccc(Nc2nc(N3CCCCC3)nc(N3CCNCC3)n2)cc1	n	42.0	n	n	n
CC(C)(C)c1cn(-c2ccccc2)c(=S)[nH]1	n	n	n	n	n
N#CC1=C(N)Oc2c(oc(CO)cc2=O)C1c1ccccc1[N+](=O)[O-] (stereo unspecified)	n	n	-35	n	n
O=C1CC(c2cccs2)Sc2nc3ccccc3n21 (stereo unspecified)	n	n	n	n	n
COc1ccccc1CNC(=O)CN(c1cccc([N+](=O)[O-])c1)S(C)(=O)=O	n	n	-35	n	n
Cc1c(OC(C)C(=O)NCCCN2CCCC2=O)ccc2c3c(c(=O)oc12)CCCC3 (stereo unspecified)	n	33	n	n	n
CCOC(=O)N1CCN(C(=O)CN(c2cc(C)ccc2OC)S(=O)(=O)c2ccc(C)cc2)CC1	n	n	-38	n	n
Cc1cccc(-c2nc(SCCCOc3ccccc3Cl)n3[nH]c(=O)cc3n2)c1	n	n	n	n	n
COc1cccc(CNC(=O)CCc2c(C)c3cc4c(C)c(C)oc4cc3oc2=O)c1	n	n	n	n	n
CCc1nn(CC(=O)Nc2c(C)cc(C)cc2C)c(=O)c2cc3sccc3n12	n	n	n	n	n
CCc1cccc(C)c1NC(=O)C1CC(=O)N(C2CCCC2)C1 (stereo unspecified)	n	n	-46	n	n
COc1cc(C(=O)c2ccccc2)c([N+](=O)[O-])cc1OC	n	n	n	n	n
Cc1noc(C)c1COC(=O)CCc1nc2ccccc2s1	n	n	-31.6	n	n
Cc1cccc(NC(=O)NCc2cccnc2)c1C	n	n	-34	n	n
NC(=O)C1CCN(C(=O)COc2ccc3ccccc3c2Br)CC1	n	n	-64	n	n
SMILES	TRHR PAM	D1 agonist	D1 antag	TRHR ag	D1 PAM
COc1ccc(CCNC(=O)Cn2c(=O)c3cccn3c3ccc(F)cc32)c(OC)c1	n	n	n	n	n
Cc1c(Cl)cccc1N1C(=O)CC(N(O)c2ccccc2)C1=O (stereo unspecified)	n	n	n	n	n
O=C(Cn1nc(-c2ccccc2)c2cnc3ccc(F)cc3c21)NC1CCCC1	n	n	n	n	n
O=C(CCCN1C(=O)c2ccccc2C1=O)Nc1ccc(Br)cn1	n	n	n	n	n
CC(C)(C)c1ccc(S(=O)(=O)NCc2ccc(C(=O)N3CCOCC3)cc2)cc1	n	n	n	n	n
c1ccc(-c2cncnc2)cc1	n	n	-32	n	n
